# Results reported in PubChem BioAssay (EPA / NIEHS).
# Values joined by “and” are separate entries in the source; they are usually repeats but may differ in a detail not shown here. Identical values can stand only once. Results filed as inconclusive are left out. Active and inactive are the calls of the source. The calls were made as follows, unless noted: active = hit-call score of the fitted dose curve at least 0.9, where 1 is the maximum; inconclusive = response in the unintended direction; inactive = score below 0.9.
# Key:
# [1] = TOX21_p53_BLA_p2_viability: Viability Assessment in the Tox21 HCT-116 p53 Agonism Beta-lactamase Assay, Phase 2 (AID 2283591);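 also: actives lower the ATP signal meaning cytotoxicity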
# Outline: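 HCT116 p53-bla cells, 4000/well, dosed after 5 h plating (217-fold dilution of DMSO stocks) and incubated 16 h at 37C. Viability taken as cellular ATP by CellTiter-Glo luminescence after 30 min RT; signal loss marks cytotoxicity.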
# [2] = target: Cellular tumor antigen p53 (Homo sapiens) (UniProt P04637); experiment: TOX21_p53_BLA_p2_ratio: Tox21 HCT-116 p53 Agonism Beta-lactamase Assay, Ratio, Phase 2 (AID 2283592)
# Outline: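 Readout: blue/green (460/530 nm) FRET emission ratio after 2 h CCF4-AM loading at room temperature, excitation 405 nm. HCT116 p53 bla cells, 16 h compound exposure at 37C, 5% CO2; agonist direction fitted against DMSO baseline.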
# [3] = TOX21_p53_BLA_p3_viability: Viability Assessment in the Tox21 HCT-116 p53 Agonism Beta-lactamase Assay, Phase 3 (AID 2283593);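 also: cells exposed to compound for 16 h before reading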
# Outline: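 HCT116 cells, 4000/well, dosed 5 h after plating by pin transfer (217-fold dilution from DMSO stock) and incubated 16 h at 37C, 5% CO2. Viability read as ATP luminescence with CellTiter-Glo after 30 min at room temperature.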
# [4] = target: Cellular tumor antigen p53 (Homo sapiens) (UniProt P04637); experiment: TOX21_p53_BLA_p3_ratio: Tox21 HCT-116 p53 Agonism Beta-lactamase Assay, Ratio, Phase 3 (AID 2283596)
# Outline: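 Cells were seeded at 4000/well, rested 5 h at 37C, then dosed with DMSO compound solutions (217-fold dilution) for 16 h. CCF4-AM substrate was loaded for 2 h at room temperature, and the 460/530 nm emission ratio was fitted for gain of signal versus DMSO.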
# [5] = TOX21_p53_BLA_p4_viability: Viability Assessment in the Tox21 HCT-116 p53 Agonism Beta-lactamase Assay, Phase 4 (AID 2283597);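 also: hits lower the luminescence signal meaning cytotoxicity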
# Outline: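 ATP content by CellTiter-Glo luminescence, 30 min RT, read after the beta-lactamase ratio step. Cells: HCT116, 4000/well, compound added after 5 h, exposure 16 h at 37C. Signal loss = reduced viability.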
# [6] = target: Cellular tumor antigen p53 (Homo sapiens) (UniProt P04637); experiment: TOX21_p53_BLA_p5_ratio: Tox21 HCT-116 p53 Agonism Beta-lactamase Assay, Ratio, Phase 5 (AID 2283599)
# Outline: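 HCT-116 p53-bla cells (4000/well) plated 5 h, dosed with compound (217-fold DMSO dilution) for 16 h at 37 C; CCF4-AM substrate 2 h at room temperature. Activity is the 460/530 nm emission ratio (405 nm excitation), fitted in gain-of-signal direction versus DMSO.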
# [7] = TOX21_p53_BLA_p5_viability: Viability Assessment in the Tox21 HCT-116 p53 Agonism Beta-lactamase Assay, Phase 5 (AID 2283600)
# Outline: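 ATP luminescence (CellTiter-Glo, 30 min, RT) served as the viability read-out, with loss of signal indicating cytotoxicity. Compounds in DMSO were pinned at a 217-fold dilution onto 4000 cells/well and incubated 16 h, 37C.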
# [8] = target: Cellular tumor antigen p53 (Homo sapiens) (UniProt P04637); experiment: TOX21_p53_BLA_p4_ratio: Tox21 HCT-116 p53 Agonism Beta-lactamase Assay, Ratio, Phase 4 (AID 2283601)
# Outline: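 HCT-116 p53 beta-lactamase reporter cells (4000/well) preincubated 5 h, then compound (217-fold dilution of DMSO stock) for 16 h at 37C. CCF4-AM substrate added 2 h at room temperature; 460/530 nm emission ratio fitted upward versus DMSO.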
# PGR (gene 5241) [9] = target: PGR (gene 5241) (UniProt P06401); experiment: TOX21_PR_BLA_Followup_Antagonist_ratio: Tox21 HEK293 Progesterone Receptor (PR) Antagonism Beta-lactamase Follow-Up Assay, Ratio (AID 2283934)
# Outline: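 Read-out: blue/green beta-lactamase FRET ratio (cleaved ch2 over uncleaved ch1), fitted relative to DMSO baseline. Cells: PR-UAS-bla HEK293T, GAL4-UAS reporter, stimulated with 1 nM R5020 final; 16 hr compound exposure, 37C.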
# [10] = TOX21_PR_BLA_Followup_Agonist_viability: Viability Assessment in the Tox21 HEK293 Progesterone Receptor (PR) Agonism Beta-lactamase Follow-Up Assay (AID 2283935);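 also: signal loss means lower viability so actives are cytotoxic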
# Outline: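 Luminescent ATP quantitation (CellTiter-Glo, 30 min, room temperature) in the same wells as the beta-lactamase read, on PR-UAS-bla HEK293T cells exposed to compound for 16 hr at 37C in 2% charcoal-stripped serum.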
# [11] = TOX21_PR_BLA_Followup_Antagonist_viability: Viability Assessment in the Tox21 HEK293 Progesterone Receptor (PR) Antagonism Beta-lactamase Follow-Up Assay (AID 2283936);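 also: cells exposed to compound with R5020 agonist for 16 h; hits lower the luminescence signal meaning cytotoxicity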
# Outline: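 PR-UAS-bla HEK293T cells in medium with 2% charcoal-stripped FBS were treated with compounds plus R5020 for 16 hr at 37C. After the beta-lactamase read, CellTiter-Glo was added to the same wells and luminescence read after 30 min at room temperature.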
# PGR (gene 5241) [12] = target: PGR (gene 5241) (UniProt P06401); experiment: TOX21_PR_LUC_Followup_Agonist: Tox21 HEK293 Progesterone Receptor (PR) Agonism Luciferase Follow-Up Assay (AID 2283937; active = hit-call score of the fitted dose curve at least 0.9, where 1 is the maximum; inactive = score below 0.9)
# Outline: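 Luminescence read-out (ONE-Glo, 30 min at room temperature) of PR-driven luciferase in HEK293-PR-A-luc cells after 16 h compound exposure at 37C; gain of signal fitted relative to DMSO baseline.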
# PGR (gene 5241) [13] = target: PGR (gene 5241) (UniProt P06401); experiment: TOX21_PR_LUC_Followup_Antagonist: Tox21 HEK293 Progesterone Receptor (PR) Antagonism Luciferase Follow-Up Assay (AID 2283938);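 also: curve fitted upward as signal gain over DMSO baseline despite antagonist label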
# Outline: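 Luminescence from ONE-Glo reagent, measured after 30 min at room temperature, served as readout. Cells (HEK293 carrying PR-A-luc) had been treated 16 h at 37C with DMSO-dissolved compounds. Activity was fitted against DMSO controls.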
# [14] = TOX21_PR_LUC_Followup_Agonist_viability: Viability Assessment in the Tox21 HEK293 Progesterone Receptor (PR) Agonism Luciferase Follow-Up Assay (AID 2283941);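 also: loss of signal means cytotoxicity so actives lower viability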
# Outline: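 Cytotoxicity counter-screen: ATP content by CellTiter-Glo luminescence, loss of signal = reduced viability. HEK293-PR-A-luc, 3,000 cells/well, compound exposure 16 h, 37C.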
# Chain of Cellular tumor antigen p53 (Homo sapiens) (P04637 whole entry, looked up): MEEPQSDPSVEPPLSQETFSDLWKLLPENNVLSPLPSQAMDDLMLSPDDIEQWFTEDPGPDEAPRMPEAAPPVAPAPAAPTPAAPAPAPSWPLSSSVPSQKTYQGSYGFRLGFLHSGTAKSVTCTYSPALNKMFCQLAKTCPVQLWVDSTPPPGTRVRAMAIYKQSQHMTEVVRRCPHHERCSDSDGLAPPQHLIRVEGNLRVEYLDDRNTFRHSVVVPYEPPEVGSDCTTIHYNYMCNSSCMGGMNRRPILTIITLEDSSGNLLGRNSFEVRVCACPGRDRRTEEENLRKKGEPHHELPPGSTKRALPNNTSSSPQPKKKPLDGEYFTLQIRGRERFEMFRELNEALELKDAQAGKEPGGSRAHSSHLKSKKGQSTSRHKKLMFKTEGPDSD
# Chain of PGR (gene 5241) (P06401 whole entry, looked up, the tested form may be a part): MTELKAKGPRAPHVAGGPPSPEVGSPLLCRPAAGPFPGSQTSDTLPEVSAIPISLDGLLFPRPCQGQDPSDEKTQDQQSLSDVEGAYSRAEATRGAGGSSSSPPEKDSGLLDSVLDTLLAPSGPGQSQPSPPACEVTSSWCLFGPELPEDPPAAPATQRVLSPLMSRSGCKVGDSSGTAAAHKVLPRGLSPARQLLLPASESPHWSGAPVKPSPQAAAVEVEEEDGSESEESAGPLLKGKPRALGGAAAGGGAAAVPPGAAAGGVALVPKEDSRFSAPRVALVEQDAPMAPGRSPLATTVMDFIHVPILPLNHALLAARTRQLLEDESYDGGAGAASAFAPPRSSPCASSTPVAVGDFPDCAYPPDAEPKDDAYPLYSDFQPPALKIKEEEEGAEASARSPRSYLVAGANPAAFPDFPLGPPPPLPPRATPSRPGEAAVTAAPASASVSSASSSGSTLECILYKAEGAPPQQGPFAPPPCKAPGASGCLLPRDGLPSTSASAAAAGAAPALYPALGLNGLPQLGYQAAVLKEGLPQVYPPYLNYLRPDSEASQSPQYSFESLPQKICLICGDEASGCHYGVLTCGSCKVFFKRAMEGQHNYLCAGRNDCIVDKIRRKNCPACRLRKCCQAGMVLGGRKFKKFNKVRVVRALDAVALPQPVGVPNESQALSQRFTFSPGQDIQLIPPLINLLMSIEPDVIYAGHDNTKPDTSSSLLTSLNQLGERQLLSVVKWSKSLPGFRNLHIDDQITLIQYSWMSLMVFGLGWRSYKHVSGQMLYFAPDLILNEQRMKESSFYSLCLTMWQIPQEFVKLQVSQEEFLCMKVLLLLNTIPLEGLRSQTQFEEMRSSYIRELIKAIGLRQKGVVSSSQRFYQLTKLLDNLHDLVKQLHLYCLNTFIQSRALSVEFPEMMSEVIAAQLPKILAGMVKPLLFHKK
smiles,measurement,setting,value
CCOC(=O)C1(c2ccccc2)CCN(CCC(C#N)(c2ccccc2)c2ccccc2)CC1,outcome,[1],inactive
same,AC50,[2],16.3 µM (active) and 6.96 µM (active)
same,outcome,[3],inactive
same,AC50,[4],41.6 µM (active) and 7.95 µM (active)
same,outcome,[5],inactive
same,AC50,[6],56.4 µM (active) and 23.9 µM (active)
same,outcome,[7],inactive
same,AC50,[8],43.7 µM (active) and 8.27 µM (active)
same,AC50,PGR (gene 5241) [9],13.7 µM (active)
same,outcome,[10],inactive
same,outcome,[11],inactive
same,outcome,PGR (gene 5241) [12],inactive
same,outcome,PGR (gene 5241) [13],inactive
same,outcome,[14],inactive
